The panel holds about 79,000 compounds, 15% with a hit somewhere; the sample as a whole holds those more often. A number with no mark means an inactive call. The source made the active and inactive calls. Rule as the data show it: active = growth inhibition above about 70%; inactive = the rest.
Test: NCI Yeast Anticancer Drug Screen. Data for the rad50 strain (AID 155);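 also: 0% = growth of vehicle-only cultures of the same strain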
Conditions: S. cerevisiae rad50 strain growth inhibition; at 50.0 µM (retest, dose inferred, filed as 5.0); stronger effect = higher value
Method in brief: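 Growth of the mutant yeast was measured after compound exposure and referenced to vehicle-treated cultures.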

| Compound | growth inhibition |
| --- | --- |
| CC1=CC2OC3CC4OC(=O)/C=C/C=C/C(C(C)O)OCC(=O)C(C)CC(=O)OCC2(CC1)C4(C)C31CO1 (stereo unspecified) | 98% (active) |
| Cc1cc(=O)oc2c3c(ccc12)OC(c1ccc(Br)cc1)CC3=O (stereo unspecified) | 24% |
| OCC(O)C(O)C(O)/C=N\Nc1ccccc1 (stereo unspecified) | 19% |
| CN(C)Cc1ccc2[nH]c3c(c2c1)CCCC3 | 96% (active) |
| CC(C)CCCC(C)C1CCC2C3CC=C4OC(=O)CCC4(C)C3CCC12C (stereo unspecified) | 88% (active) |
| CC(C(=O)c1ccc2cc(Br)c3ccccc3c2c1)N(C)C (stereo unspecified) | 99% (active) |
| O=[N+]([O-])c1ccccc1SCc1ccccc1 | 47% |
| C(=P(c1ccccc1)(c1ccccc1)c1ccccc1)[P+](c1ccccc1)(c1ccccc1)c1ccccc1 | 99% (active) |
| CCOC(=O)N1CCN(C(=S)N/N=C(\C)c2ncccn2)CC1 | 99% (active) |
| CCC1(C)C(C#N)(C#N)C1(C#N)C#N | 95% (active) |
| Cc1ccccc1C(O)(c1ccccc1C)C1(O)CCN(C)CC1 | -3% |
| Oc1c(C(Nc2ccccn2)c2ccccc2)ccc2cccnc12 (stereo unspecified) | 97% (active) |
| Cc1ccc(C(CN(C)C)C(=O)c2ccccc2)cc1C (stereo unspecified) | 97% (active) |
| COC(=O)/C=C(\NC1CC(OC2C[C@](O)(C(C)=O)Cc3c(O)c4c(c(O)c32)C(=O)c2c(OC)cccc2C4=O)OC(C)C1O)C(=O)OC (stereo partly specified) | 97% (active) |
| CC1(C)C/C(=N/NC(N)=S)C(=NO)/C(=N\NC(N)=S)C1 | 60% |
| Cc1cc2c(c(C(N)=O)c1C)-c1cccc(F)c1C2=O | 47% |
